IL1B secr inh: inflammasome signaling inhibition, IL-1 beta readout; THP-1 LPS/ATP IL-1B secretion, AlphaLISA, 16 h; stronger effect = lower value; activity change, % at 57.5 µM; 4.7% of 360,000 active; AID 743279; in the data active means activity change below about -50%; inconclusive means mostly about -30% to -49%
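THP-1 cells pretreated 1 hr with compounds (up to 57.5 uM final), then stimulated with LPS (250 ng/mL final) plus ATP (1.25 mM final); secreted IL-1B measured by AlphaLISA after 16 hr, decreased signal indicating inhibition.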
TDP1 cell CPT: DT40-hTDP1 cell growth loss with CPT; AID 686979; Potency, µM (doses to about 46.2 µM), most hits filed as inhibitors; 12% of 420,000 active; chicken DT40 Tdp1-/-;hTDP1 cells + 20 nM CPT, ATP luminescence, 48 h; further: nearly all actives have a fitted effect of over 55% in size
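Chicken DT40 Tdp1-/- cells complemented with human TDP1, 400 cells/well, exposed to compounds plus 20 nM camptothecin for at least 48 h at 37 C; viability read as ATP content by CellTiter-Glo luminescence.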
DT40 TDP1 no CPT: qHTS for Inhibitors of human tyrosyl-DNA phosphodiesterase 1 (TDP1): qHTS in cells in absence of CPT; 15% of 420,000 active; DT40 Tdp1-/- hTDP1 cells, no CPT, ATP luminescence, 48 h; Potency, µM (series often up to 46.2 µM), most hits filed as inhibitors; further: nearly all actives have a fitted effect of over 55% in size
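DT40 Tdp1-/-;hTDP1 cells, no CPT (DMSO vehicle only), 400 cells/well; compounds pin-transferred; ≥48 hr, 37 °C; CellTiter-Glo 30 min RT dark, luminescence read.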
HT1080-NT tox: kills 2HG-producing HT-1080-NT fibrosarcoma cells | HT-1080-NT fibrosarcoma viability, CellTiter-Glo ATP luminescence, 48 h | Potency, µM (titrated, usually from 46.1 µM), hits mostly cytotoxic | 1.6% of 360,000 active | AID 686970;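 further: NT is the 2HG producing partner of a matched IDH1 knockdown line; nearly all actives have a fitted effect of over 55% in size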
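HT-1080-NT; 750 cells/well; 5% FBS RPMI; 48 h compound, 37 degrees C; CellTiter-Glo luminescence; curve fitting and curve-class assignment.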
HT1080 IDH1KD tx: HT-1080 IDH1 knockdown cell toxicity (counter line). HT-1080 IDH1 knockdown viability, ATP luminescence, 48 h. Potency, µM (doses to about 46.1 µM), most hits filed as cytotoxic. AID 686971. 2% of 360,000 active
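CellTiter-Glo luminescence after 48 h compound exposure at 37 degrees C of IDH1-knockdown HT-1080 cells in 5% FBS RPMI. %Activity scaled between DMSO wells and cell-free media wells, with curves fitted and assigned curve classes.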
ELG1 DNA repair: blocks ELG1-dependent DNA repair in HEK293T cells; HEK293T ELG1-luciferase reporter, luminescence, 16 h; DNA damage induced by 5-fluorouridine; Potency, µM (doses to about 46.1 µM), hits mostly inhibitors; 2.3% of 330,000 active; further: nearly all actives have a fitted effect of over 55% in size
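Overnight (16 hr) co-exposure of 2,000 cells/well to 5-fluorouridine and compound at 37 °C preceded detection. Luciferase was quantified via ONE-Glo luminescence; loss of signal denotes inhibition.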
Numbers stand for hits; n = inactive; u = inconclusive; x = no result shown. Rows were chosen to be rich in hits. Some 19% of all compounds tested hit in one or more screens of this group. Unless noted, the call rests on the fitted dose curve; in most records, active means well fitted curve in the direction sought with a large enough effect; inconclusive means small, poorly fitted or top-dose-only effect, or another doubt; inactive means no such curve, though single readings can be large; an effect the other way counts as inactive or inconclusive.

SMILES	IL1B secr inh	TDP1 cell CPT	DT40 TDP1 no CPT	HT1080-NT tox	HT1080 IDH1KD tx	ELG1 DNA repair
CCN(CC)c1ccc(C(=O)N/N=C(\C)c2ccc(OC)c(OC)c2)cc1	n	n	26µM	n	u	n
O=C(CCCc1c[nH]c2ccccc12)NCC1COc2ccccc2O1 (stereo unspecified)	n	n	u	n	n	u
CC(=O)c1cc(-c2ccc(F)cc2)n(CCC(=O)NCc2ccccc2C)c1C	x	16µM	u	x	x	x
COc1ccc2[nH]c(=O)c(CN(C)C(=O)c3cccs3)cc2c1	n	n	u	n	n	n
O=C(Nc1cccc(-c2nnc(-c3ccco3)o2)c1)C(c1ccccc1)c1ccccc1	n	u	16µM	n	n	13µM
C=CC[C@@H](CC(=O)N[C@@H](CO)Cc1ccccc1)C(=O)N[C@H](COC(=O)[C@@H](CC=C)Cc1ccc(F)cc1)C(C)(C)C	n	16.4µM	n	u	n	u
O=[N+]([O-])c1ccc(Cl)c(/C=N/N2CCN(Cc3ccccc3)CC2)c1	n	n	n	n	n	n
CCOC(=O)C1(C)CCCN1C(=O)c1snnc1C (stereo unspecified)	n	n	n	n	n	x
CC(C)OC(=O)N(C)C[C@@H]1OCc2cn(nn2)CCCC(=O)N([C@@H](C)CO)C[C@H]1C	n	n	n	n	n	x
O=C(Nc1cccc(C(=O)N2CCOCC2)c1)C1CCCCC1	x	n	n	n	n	x
CN(C)/C=N/N(C)c1ncccc1[N+](=O)[O-]	n	n	n	n	n	n
CCOC(=O)c1cnc2c(C(=O)OC)cccc2c1NCc1cccnc1	n	n	n	n	n	u
CCCn1c(C)cc(C(=O)CN2C(=O)NC3(CCCCCC3)C2=O)c1C	n	10µM	6.5µM	n	n	x
CC(CC=O)CCCC(C)(C)O (stereo unspecified)	x	n	n	x	x	x
COc1ccc([C@H]2CC(=O)C=C(c3cccc(C(C)C)c3)C2)cc1	u	u	u	n	n	n
Cc1ccccc1CNCCCSc1nnnn1C	x	n	n	x	x	x
COC(=O)c1cn(C(=O)c2ccc3c(c2)OCO3)c2ccccc12	n	u	16µM	n	n	x
CCOC(=O)[C@]12CCCC=C1N(CCC1=CCCCC1)C(=O)[C@H](CC(=O)NCCC(C)C)C2	n	15µM	12µM	u	u	x
CCS(=O)(=O)c1nc(S(=O)(=O)c2ccc(C)cc2)c(N2CCC(O)CC2)s1	n	n	n	n	n	n
O=C(NC(NC(=S)Nc1cc(Cl)ccc1Cl)C(Cl)(Cl)Cl)c1ccco1 (stereo unspecified)	-80	u	n	u	u	n
CCOc1cc(C(=O)Nc2ccc(F)cc2)cc(Br)c1OC	n	n	u	n	n	u
COc1cccc(NC(=O)c2cnc(SCC(=O)N3CCOCC3)n(C)c2=O)c1	x	15µM	15µM	x	x	x
CCCCN(CCCC)c1nc(-c2ccncc2)nc2ccccc12	n	u	23.1µM	n	n	u
CCOc1cc(-c2sc(Nc3cc(C)ccc3OC)n[n+]2-c2ccccc2)ccc1OC	n	15µM	16µM	n	n	n
O=C(NCCN1CCOCC1)c1ccc(=O)n(Cc2ccc(Cl)cc2)c1	n	n	n	n	n	n
SMILES	IL1B secr inh	TDP1 cell CPT	DT40 TDP1 no CPT	HT1080-NT tox	HT1080 IDH1KD tx	ELG1 DNA repair
COCCn1c(C)cc(O)c(C(c2ccccc2)N2CCN(c3ccc(F)cc3)CC2)c1=O (stereo unspecified)	x	n	u	x	x	x
COC(=O)C1=C(C)NC(=O)CC1c1cc2c(cc1Br)OCO2 (stereo unspecified)	n	n	n	n	n	u
COCCNCCCCSc1ccc(Cl)cc1	n	15µM	18µM	n	n	n
O=c1c(Cc2c(F)cccc2Cl)c(O)ccn1C1CC1	n	n	n	n	n	n
Cc1ccc(-n2c(SCc3cn4ccsc4n3)nc3ccccc3c2=O)cc1	n	u	20.6µM	n	n	u
Cc1cc2c(NCCc3ccccc3)ncnc2s1	-70	1.6µM	1µM	n	u	u
CCn1cc(S(=O)(=O)NCc2ccc(OC)cc2)cn1	n	n	n	n	n	n
CC(C)(CC(=O)O)CC(=O)N1CCCN(c2nccc(C(F)(F)F)n2)CC1	n	n	n	n	n	u
N=c1c(C(=O)NC2CCCCC2)cc2c(=O)n3ccccc3nc2n1CCc1ccccc1	n	u	20.6µM	n	n	u
c1ccc(-c2nc(-c3cccs3)[nH]c2-c2ccccc2)cc1	n	u	u	n	n	u
COc1ccc(OC)c(Nc2nc3ccccc3n3c(C)nnc23)c1	x	n	n	x	x	x
Cc1cccc(C(=O)OCC(=O)N2CCCC2=O)c1[N+](=O)[O-]	n	n	n	n	n	n
COC(=O)N/N=C/c1ccc(-c2ccc(Cl)cc2Cl)o1	n	n	n	n	n	n
COc1cc(OC)c(-c2nnc(-c3ccc(OC)c(OC)c3OC)o2)cc1OC	n	14µM	13µM	n	n	u
O=C(Cc1coc2ccc3ccccc3c12)Nc1nnc(C2CC2)s1	n	u	23.1µM	n	u	n
CN(CCO)C(=O)c1cn(C2CCCN(Cc3cccc4ccccc34)C2)nn1 (stereo unspecified)	x	n	n	x	x	x
CC(C)Cn1c(N)c(C(=O)COC(=O)c2cccn2C)c(=O)n(C)c1=O	n	15µM	16µM	n	n	9.2µM
CC1CCCCC1NC(=O)c1c(O)nc2ccccn2c1=O (stereo unspecified)	n	u	21µM	u	n	u
COc1ccc(S(=O)(=O)N(CC(=O)N2CCCCCC2)c2ccccc2OC)cc1	n	n	n	n	n	n
COc1ccccc1Cc1c(-c2ccccc2)nc2ccc(Cl)cn12	n	u	u	n	n	x
COc1cccc(N(C(=O)c2ccco2)C(C(=O)NC2CCCC2)c2ccc(N(C)C)cc2)c1 (stereo unspecified)	n	u	16µM	n	n	n
Cc1ccc(C(=O)CC(=O)c2cccc(F)c2)c(O)c1	n	7.3µM	6.5µM	u	u	n
COc1ccc(CCNC(=O)c2c(O)nc3c(C)cccn3c2=O)cc1OC	x	23µM	u	x	x	x
Cn1ncc2c(N3CCN(c4ccc(F)cc4)CC3)ncnc21	x	u	18µM	x	x	x
